Among the data in paper PMC7862700, “An all-to-all approach to the identification of sequence-specific readers for epigenetic DNA modifications on cytosine” are binding signal values, retold here.

What all share (experiment): DAPPL (digital affinity profiling via proximity ligation, sequencing); 10 mM Tris-HCl pH 7.5, 50 mM NaCl, 1 mM DTT, 4% glycerol, room temperature, 30 min; GST-TFs on glutathione beads, 16-mer random dsDNA library, 0.1% formaldehyde crosslink after washing; high values mean tight binding
For assay [1], the target named is T1, FLI1 (Homo sapiens, UniProt Q01543 1-452).
T1 sequence: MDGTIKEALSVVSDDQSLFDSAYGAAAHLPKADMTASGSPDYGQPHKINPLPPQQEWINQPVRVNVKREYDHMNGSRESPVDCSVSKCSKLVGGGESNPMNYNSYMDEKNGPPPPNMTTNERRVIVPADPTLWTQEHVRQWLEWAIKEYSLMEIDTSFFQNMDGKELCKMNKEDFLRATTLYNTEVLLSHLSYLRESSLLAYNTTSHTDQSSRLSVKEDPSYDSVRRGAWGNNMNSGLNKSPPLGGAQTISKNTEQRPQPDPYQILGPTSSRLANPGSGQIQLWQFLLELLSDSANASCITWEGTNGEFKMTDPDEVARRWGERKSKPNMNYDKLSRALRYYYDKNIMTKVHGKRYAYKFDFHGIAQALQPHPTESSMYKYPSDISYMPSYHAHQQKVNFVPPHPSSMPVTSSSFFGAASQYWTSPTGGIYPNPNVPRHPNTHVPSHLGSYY
The conditions noted are these: protein: recombinant; tags: N-terminal GST; dsDNA, one strand shown. Put shortly:
(§1)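 Pools of DNA-barcoded human transcription factors, expressed in yeast as GST fusions on glutathione beads and combined with a tag-only sample, were incubated with 200 nmole of a 16-mer random double-stranded DNA library. Incubation took 30 min at room temperature in Tris/NaCl/DTT/glycerol buffer and was followed by washing, 0.1% formaldehyde crosslinking, proximity ligation (BsaI/T4 ligase, 1 h, 37 °C), PCR amplification and sequencing on an Illumina NextSeq500. Binding signal is the ratio of a hexamer's read frequency for a factor to its frequency for the tag-only sample.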

For assay [2], the target named is T2, ELK1 (Homo sapiens, UniProt P19419 1-428).
T2 sequence: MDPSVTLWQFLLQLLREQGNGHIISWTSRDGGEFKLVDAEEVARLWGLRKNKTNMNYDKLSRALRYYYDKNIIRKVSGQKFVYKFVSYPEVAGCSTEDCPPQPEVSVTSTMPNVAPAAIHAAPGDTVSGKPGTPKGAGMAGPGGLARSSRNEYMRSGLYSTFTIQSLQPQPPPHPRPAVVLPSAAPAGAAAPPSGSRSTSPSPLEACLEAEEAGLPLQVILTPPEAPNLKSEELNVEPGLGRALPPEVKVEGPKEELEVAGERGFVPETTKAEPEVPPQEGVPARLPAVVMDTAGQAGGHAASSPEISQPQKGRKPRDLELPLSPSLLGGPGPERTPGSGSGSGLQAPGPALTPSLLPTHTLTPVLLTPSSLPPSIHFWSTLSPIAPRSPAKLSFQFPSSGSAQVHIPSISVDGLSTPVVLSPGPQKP
The note with it: protein: recombinant; tags: N-terminal GST; dsDNA, one strand shown. Put shortly:
as §1

Assay [3] addresses T3, GABPA (Homo sapiens, UniProt Q06546 1-454).
T3 sequence: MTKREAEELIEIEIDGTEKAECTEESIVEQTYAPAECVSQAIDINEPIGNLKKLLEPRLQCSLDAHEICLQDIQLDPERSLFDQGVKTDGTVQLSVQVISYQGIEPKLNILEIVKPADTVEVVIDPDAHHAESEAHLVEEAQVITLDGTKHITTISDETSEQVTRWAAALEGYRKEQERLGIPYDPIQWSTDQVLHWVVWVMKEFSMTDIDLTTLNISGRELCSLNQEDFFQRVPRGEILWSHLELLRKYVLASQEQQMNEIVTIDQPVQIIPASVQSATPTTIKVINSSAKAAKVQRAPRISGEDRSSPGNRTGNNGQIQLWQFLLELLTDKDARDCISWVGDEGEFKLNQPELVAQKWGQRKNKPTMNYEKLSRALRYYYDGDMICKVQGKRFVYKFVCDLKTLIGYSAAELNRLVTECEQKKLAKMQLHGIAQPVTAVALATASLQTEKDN
The note with it: protein: recombinant; tags: N-terminal GST; dsDNA, one strand shown. The procedure, abridged: as §1

For assay [4], the target named is T4, ERG (Homo sapiens, UniProt P11308 1-479).
T4 sequence: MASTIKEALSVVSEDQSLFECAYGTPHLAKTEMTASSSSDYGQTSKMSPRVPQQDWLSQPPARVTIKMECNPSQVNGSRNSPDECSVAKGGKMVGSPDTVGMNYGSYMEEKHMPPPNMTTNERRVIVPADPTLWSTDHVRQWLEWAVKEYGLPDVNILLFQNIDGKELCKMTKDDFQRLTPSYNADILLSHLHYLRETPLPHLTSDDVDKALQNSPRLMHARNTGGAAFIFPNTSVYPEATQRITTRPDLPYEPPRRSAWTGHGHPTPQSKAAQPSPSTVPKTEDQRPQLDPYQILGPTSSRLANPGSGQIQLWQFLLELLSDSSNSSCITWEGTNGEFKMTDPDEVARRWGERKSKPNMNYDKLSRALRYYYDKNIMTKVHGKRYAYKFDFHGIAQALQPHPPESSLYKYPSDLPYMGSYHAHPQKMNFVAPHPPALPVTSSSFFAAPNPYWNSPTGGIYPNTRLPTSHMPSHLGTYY
The note with it: protein: recombinant; tags: N-terminal GST; dsDNA, one strand shown. Put shortly:
as §1

Assay [5] concerns the target ELF1 (Homo sapiens, UniProt P32519 1-619). The conditions noted are these: protein: recombinant; tags: N-terminal GST; dsDNA, one strand shown. Put shortly:
as §1

For assay [6], the target named is T5, EHF (Homo sapiens, UniProt Q9NZC4 1-300).
T5 sequence: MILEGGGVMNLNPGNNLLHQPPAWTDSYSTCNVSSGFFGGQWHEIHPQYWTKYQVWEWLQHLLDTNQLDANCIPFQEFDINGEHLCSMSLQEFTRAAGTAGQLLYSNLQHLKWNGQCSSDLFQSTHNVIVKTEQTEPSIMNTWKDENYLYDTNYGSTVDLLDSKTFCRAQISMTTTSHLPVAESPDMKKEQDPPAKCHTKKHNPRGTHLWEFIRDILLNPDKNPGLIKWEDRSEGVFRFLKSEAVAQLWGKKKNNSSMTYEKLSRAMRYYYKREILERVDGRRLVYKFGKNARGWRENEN
The note with it: protein: recombinant; tags: N-terminal GST; dsDNA, one strand shown. Put shortly:
as §1

Assay [7] concerns the target SPI1 (Homo sapiens, UniProt P17947 1-270). The note with it: protein: recombinant; tags: N-terminal GST; dsDNA, one strand shown. Put shortly:
as §1

The target in assay [8] is SPIB (Homo sapiens, UniProt Q01892 1-262). The conditions noted are these: protein: recombinant; tags: N-terminal GST; dsDNA, one strand shown. The procedure, abridged:
as §1

The target in assay [9] is T6, ELK3 (Homo sapiens, UniProt P41970 1-407).
T6 sequence: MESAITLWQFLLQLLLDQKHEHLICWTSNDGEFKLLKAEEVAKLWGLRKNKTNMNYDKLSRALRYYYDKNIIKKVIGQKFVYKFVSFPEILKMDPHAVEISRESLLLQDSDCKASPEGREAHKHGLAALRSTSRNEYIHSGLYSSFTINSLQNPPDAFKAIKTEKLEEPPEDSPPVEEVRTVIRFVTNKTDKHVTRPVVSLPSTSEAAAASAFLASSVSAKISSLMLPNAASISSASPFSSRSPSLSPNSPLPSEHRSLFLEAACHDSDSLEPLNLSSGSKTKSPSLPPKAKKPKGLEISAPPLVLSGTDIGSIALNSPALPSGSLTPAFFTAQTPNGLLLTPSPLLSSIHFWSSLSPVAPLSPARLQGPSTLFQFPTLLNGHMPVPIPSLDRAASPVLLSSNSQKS
The note with it: protein: recombinant; tags: N-terminal GST; dsDNA, one strand shown. The procedure, abridged:
as §1

The target in assay [10] is T7, FEV (Homo sapiens, UniProt Q99581 1-238).
T7 sequence: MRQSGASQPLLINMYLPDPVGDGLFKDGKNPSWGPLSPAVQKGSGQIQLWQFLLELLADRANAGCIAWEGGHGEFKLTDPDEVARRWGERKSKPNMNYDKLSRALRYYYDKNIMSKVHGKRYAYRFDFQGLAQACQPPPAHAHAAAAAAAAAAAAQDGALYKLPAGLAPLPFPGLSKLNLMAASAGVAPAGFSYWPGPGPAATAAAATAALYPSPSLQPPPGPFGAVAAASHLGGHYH
The conditions noted are these: protein: recombinant; tags: N-terminal GST; dsDNA, one strand shown. The procedure, abridged:
as §1

In assay [11] the target is ETV5 (Homo sapiens, UniProt P41161 1-510). The note with it: protein: recombinant; tags: N-terminal GST; dsDNA, one strand shown. The procedure, abridged:
as §1

The target of assay [12] is HSF1 (Homo sapiens, UniProt Q00613 1-529). The conditions noted are these: protein: recombinant; tags: N-terminal GST; chain copies: 3; dsDNA, one strand shown. Put shortly: as §1
Assay [13] deals with T8, SPIC (Homo sapiens, UniProt Q8N5J4 1-248).
T8 sequence: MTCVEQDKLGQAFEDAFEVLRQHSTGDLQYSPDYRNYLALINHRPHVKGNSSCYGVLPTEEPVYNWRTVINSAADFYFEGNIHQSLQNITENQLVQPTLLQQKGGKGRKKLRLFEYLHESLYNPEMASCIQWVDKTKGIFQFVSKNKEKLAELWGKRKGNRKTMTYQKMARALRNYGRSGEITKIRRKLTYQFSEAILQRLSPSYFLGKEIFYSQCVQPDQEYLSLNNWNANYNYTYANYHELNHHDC
The note with it: protein: recombinant; tags: N-terminal GST; dsDNA, one strand shown. The procedure, abridged: as §1

Assay [14] deals with ELF4 (Homo sapiens, UniProt Q99607 1-663). The note with it: protein: recombinant; tags: N-terminal GST; dsDNA, one strand shown. The procedure, abridged:
as §1

Assay [15] has as its target T9, ELK4 (Homo sapiens, UniProt P28324-2 1-405).
T9 sequence: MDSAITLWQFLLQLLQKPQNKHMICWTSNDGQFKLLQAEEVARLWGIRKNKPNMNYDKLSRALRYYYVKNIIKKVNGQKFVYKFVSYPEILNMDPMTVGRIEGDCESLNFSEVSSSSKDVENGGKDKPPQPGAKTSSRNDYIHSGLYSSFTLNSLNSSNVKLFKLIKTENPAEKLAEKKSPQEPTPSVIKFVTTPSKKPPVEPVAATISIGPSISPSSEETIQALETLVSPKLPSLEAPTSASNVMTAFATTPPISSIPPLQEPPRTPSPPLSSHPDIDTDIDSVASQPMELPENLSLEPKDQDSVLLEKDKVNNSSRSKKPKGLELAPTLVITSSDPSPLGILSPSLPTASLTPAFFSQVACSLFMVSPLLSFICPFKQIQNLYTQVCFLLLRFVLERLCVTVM
The conditions noted are these: protein: recombinant; tags: N-terminal GST; dsDNA, one strand shown. Put shortly: as §1

Assay [16] has as its target T10, ETV2 (Homo sapiens, UniProt O00321 1-342).
T10 sequence: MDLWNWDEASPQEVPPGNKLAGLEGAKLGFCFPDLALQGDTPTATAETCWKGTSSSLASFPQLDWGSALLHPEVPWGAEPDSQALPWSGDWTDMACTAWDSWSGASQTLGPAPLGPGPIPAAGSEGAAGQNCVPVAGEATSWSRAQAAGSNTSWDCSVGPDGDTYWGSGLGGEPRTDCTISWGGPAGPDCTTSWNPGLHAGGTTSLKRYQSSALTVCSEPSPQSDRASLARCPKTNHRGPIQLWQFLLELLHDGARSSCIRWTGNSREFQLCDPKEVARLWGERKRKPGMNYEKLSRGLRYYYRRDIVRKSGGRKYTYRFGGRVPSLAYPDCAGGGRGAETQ
The conditions noted are these: protein: recombinant; tags: N-terminal GST; dsDNA, one strand shown. Put shortly:
as §1

For assay [17], the target named is T11, ELF3 (Homo sapiens, UniProt P78545 1-371).
T11 sequence: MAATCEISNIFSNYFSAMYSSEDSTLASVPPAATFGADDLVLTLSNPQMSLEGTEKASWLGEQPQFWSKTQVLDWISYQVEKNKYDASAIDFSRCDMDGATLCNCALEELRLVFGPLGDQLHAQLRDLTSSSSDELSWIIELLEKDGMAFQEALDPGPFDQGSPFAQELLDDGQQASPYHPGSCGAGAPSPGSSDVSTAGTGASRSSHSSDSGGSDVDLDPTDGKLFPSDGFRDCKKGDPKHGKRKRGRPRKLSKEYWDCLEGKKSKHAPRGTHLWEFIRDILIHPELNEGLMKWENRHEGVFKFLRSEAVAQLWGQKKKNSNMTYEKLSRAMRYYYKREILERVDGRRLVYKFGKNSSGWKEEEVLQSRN
The conditions noted are these: protein: recombinant; tags: N-terminal GST; dsDNA, one strand shown. The procedure, abridged:
as §1

For assay [18], the target named is ETV1 (Homo sapiens, UniProt P50549 1-477). The note with it: protein: recombinant; tags: N-terminal GST; dsDNA, one strand shown. Put shortly: as §1
ETV1, sequence (P50549 whole entry): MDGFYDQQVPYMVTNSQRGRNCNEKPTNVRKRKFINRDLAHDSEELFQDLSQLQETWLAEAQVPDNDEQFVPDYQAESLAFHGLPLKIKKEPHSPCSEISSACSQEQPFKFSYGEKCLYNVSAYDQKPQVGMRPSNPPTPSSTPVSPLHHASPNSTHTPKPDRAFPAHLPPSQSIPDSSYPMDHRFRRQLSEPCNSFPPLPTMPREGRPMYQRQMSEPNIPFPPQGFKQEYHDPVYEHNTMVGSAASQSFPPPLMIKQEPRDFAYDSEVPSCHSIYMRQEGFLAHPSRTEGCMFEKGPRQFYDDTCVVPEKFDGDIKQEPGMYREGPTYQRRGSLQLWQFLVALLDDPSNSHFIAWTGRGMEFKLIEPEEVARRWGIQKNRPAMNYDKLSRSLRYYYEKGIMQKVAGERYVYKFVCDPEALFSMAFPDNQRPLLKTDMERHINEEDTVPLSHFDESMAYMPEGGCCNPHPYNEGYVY

ETV5, sequence (P41161 whole entry): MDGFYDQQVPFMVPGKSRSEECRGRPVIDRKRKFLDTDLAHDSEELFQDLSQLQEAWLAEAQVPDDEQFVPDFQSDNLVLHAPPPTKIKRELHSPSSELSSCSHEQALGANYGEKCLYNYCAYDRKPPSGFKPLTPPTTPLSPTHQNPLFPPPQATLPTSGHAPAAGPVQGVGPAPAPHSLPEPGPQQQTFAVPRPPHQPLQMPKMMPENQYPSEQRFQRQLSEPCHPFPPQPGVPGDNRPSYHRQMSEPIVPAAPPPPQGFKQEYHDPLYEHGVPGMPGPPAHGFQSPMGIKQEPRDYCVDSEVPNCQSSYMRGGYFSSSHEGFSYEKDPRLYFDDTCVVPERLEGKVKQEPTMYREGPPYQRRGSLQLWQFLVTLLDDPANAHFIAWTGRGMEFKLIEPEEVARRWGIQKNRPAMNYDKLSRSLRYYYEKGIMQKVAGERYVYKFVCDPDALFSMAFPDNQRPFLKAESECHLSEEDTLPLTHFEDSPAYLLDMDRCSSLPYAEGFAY
HSF1, sequence (Q00613 whole entry): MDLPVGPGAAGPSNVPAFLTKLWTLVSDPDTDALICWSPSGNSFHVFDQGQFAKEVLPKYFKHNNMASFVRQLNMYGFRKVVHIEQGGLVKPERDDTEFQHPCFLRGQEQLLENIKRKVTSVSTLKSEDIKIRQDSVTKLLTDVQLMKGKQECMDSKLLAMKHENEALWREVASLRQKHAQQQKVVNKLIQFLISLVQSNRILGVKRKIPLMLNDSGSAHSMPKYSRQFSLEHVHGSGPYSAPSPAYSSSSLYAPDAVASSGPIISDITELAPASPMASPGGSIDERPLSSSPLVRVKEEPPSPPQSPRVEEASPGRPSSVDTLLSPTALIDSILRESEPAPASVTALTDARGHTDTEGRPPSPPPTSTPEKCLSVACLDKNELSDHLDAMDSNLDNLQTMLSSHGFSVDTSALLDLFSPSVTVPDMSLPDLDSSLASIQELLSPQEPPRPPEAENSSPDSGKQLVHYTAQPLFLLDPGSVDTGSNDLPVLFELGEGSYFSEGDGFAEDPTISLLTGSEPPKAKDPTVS
ELF1, sequence (P32519 whole entry): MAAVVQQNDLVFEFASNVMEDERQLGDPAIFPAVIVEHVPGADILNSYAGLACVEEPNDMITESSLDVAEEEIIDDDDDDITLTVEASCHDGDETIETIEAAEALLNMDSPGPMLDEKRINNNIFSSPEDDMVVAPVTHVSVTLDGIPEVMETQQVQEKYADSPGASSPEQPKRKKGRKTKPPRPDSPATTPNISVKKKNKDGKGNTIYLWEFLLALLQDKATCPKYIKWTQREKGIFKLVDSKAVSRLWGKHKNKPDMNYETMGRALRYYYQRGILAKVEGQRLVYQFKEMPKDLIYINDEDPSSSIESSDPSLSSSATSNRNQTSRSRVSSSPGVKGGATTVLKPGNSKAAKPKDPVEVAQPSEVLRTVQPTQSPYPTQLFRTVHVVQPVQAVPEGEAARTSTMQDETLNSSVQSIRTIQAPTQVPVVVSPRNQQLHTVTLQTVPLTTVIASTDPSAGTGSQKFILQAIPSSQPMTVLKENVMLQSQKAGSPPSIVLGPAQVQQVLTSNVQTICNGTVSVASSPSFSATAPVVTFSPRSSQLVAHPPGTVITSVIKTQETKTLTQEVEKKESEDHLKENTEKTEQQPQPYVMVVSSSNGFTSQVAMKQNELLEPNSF
ELF4, sequence (Q99607 whole entry): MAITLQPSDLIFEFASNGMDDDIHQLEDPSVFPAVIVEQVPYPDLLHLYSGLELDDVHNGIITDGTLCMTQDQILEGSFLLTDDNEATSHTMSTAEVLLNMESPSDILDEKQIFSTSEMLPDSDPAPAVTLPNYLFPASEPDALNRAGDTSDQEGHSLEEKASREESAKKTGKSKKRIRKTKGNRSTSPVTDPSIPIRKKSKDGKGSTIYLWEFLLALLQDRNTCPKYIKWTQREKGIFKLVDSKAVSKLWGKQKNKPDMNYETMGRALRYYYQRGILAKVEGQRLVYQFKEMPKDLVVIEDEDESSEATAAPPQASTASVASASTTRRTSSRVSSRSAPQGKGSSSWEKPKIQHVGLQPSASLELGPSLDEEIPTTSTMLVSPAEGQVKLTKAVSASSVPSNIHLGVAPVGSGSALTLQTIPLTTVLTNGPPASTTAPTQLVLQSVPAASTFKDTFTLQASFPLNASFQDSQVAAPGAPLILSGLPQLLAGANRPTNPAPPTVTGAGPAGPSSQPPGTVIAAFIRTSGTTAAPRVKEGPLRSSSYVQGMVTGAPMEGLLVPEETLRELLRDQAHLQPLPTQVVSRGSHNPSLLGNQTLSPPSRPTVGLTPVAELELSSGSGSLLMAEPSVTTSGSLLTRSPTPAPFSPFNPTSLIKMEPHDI
SPIB, sequence (Q01892 whole entry): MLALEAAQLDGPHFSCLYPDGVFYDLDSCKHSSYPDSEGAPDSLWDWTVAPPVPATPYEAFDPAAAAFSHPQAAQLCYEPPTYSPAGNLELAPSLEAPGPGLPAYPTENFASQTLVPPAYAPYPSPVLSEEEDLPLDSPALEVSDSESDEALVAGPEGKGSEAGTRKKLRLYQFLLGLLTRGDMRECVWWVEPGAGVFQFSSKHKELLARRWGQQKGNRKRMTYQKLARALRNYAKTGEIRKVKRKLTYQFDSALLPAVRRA

On to TCTGAC, for which the binding signal in [1] is 1.26 fold enrichment (6-mer frequency, TF over GST control); in [2] it was 1.19 fold enrichment (6-mer frequency, TF over GST control); in assay [3], 1.24 fold enrichment (6-mer frequency, TF over GST control); in assay [4] it was 1.16 fold enrichment (6-mer frequency, TF over GST control); in [5] it was 1.28 fold enrichment (6-mer frequency, TF over GST control); in assay [6], 1.3 fold enrichment (6-mer frequency, TF over GST control). Also, the binding signal in assay [7] was 1.09 fold enrichment (6-mer frequency, TF over GST control); in [8], 1.25 fold enrichment (6-mer frequency, TF over GST control); in assay [9] it was 1.24 fold enrichment (6-mer frequency, TF over GST control); in [10], 1.15 fold enrichment (6-mer frequency, TF over GST control); in [11], 1.15 fold enrichment (6-mer frequency, TF over GST control); in [12] it was 1.07 fold enrichment (6-mer frequency, TF over GST control). The binding signal in assay [13] is 1.04 fold enrichment (6-mer frequency, TF over GST control); in assay [14] it was 1.35 fold enrichment (6-mer frequency, TF over GST control); in assay [15], 1.25 fold enrichment (6-mer frequency, TF over GST control); in assay [16] it was 1.16 fold enrichment (6-mer frequency, TF over GST control); in [17], 1.18 fold enrichment (6-mer frequency, TF over GST control); in assay [18] it was 1.3 fold enrichment (6-mer frequency, TF over GST control).
